TAR Tat displ: TAR RNA-Tat peptide displacers, HIV-1, primary screen, biochemical, FRET, FAM/TAMRA-labeled Tat; HIV-1 TAR RNA, Tat peptide displacement FRET; stronger effect = higher value; z-score (no concentration beside the values); actives 0.6% (n = 100,000); AID 1259389, 2018; active = z-score of 3 or more in at least 2 runs
CDC25B-CDK2 inh: primary biochemical HTRF screen for blockers of M-phase inducer phosphatase 2 binding to CDK2/cyclin A. actives 0.72% (n = 94,000). P30305+P24941. HTRF CDC25B-CDK2/CyclinA binding, anti-His/anti-Flag; stronger effect = higher value. z-score (test concentration not listed); in the data active = z-score above about 3.2
* = called active by the depositor; · = no result given; ! = a repeat was not active. An excerpt weighted towards active compounds, which were near 0.93% of everything screened.

SMILES | TAR Tat displ | CDC25B-CDK2 inh
O=C(O)c1cc(Br)cc(C(=O)O)c1Cl | 2.16 | 1.14
Nc1nonc1-n1nnc(C(=O)O)c1CN1CCCC1 | · | -0.5
O=S(=O)(Nc1ccc2c(c1)OCCO2)c1ccc(N2CCCCS2(=O)=O)cc1 | 0.26 | ·
O=C(O[C@@H]1Cc2c(O)cc(O)cc2O[C@@H]1c1cc(O)c(=O)c2c(O)c(O)cc([C@H]3Oc4cc(O)cc(O)c4C[C@H]3OC(=O)c3cc(O)c(O)c(O)c3)c2c1)c1cc(O)c(O)c(O)c1 | 25.9* | ·
COCCNC(=O)C1CCCN(S(C)(=O)=O)C1 (stereo not drawn) | 1.89 | ·
COc1cc(C2CC(=O)N3CN(c4ccc(F)cc4)CSC3=C2C#N)ccc1O (stereo not drawn) | 28.7* | 3.32*
CSc1ccc(C2CC(=O)N3CN(c4ccc(C)cc4)CSC3=C2C#N)cc1 (stereo not drawn) | -3.11 | 5.48*
O=C(Cn1nc(-c2ccco2)ccc1=O)Nc1cccc(F)c1 | -0.05 | ·
O=C(O)CSCC(=O)Nc1cc(C(F)(F)F)cc(C(F)(F)F)c1 | · | 8.45*
CC[C@H](C)NC(=O)c1ccc(C)c(NC2=NC3CS(=O)(=O)CC3S2)c1 (stereo partly drawn) | -1.57 | -2.65
Cc1ccc(CNCc2cccn2-c2nnc(N3CCN(C)CC3)s2)cc1 | 1.03 | ·
CCC1=Nc2cc(C(=O)NC(C)CC)ccc2Sc2ccccc21 (stereo not drawn) | -0.04 | 2.37
O=c1ccc(-c2ccc(S(=O)(=O)Nc3ccc(Cl)cc3F)o2)n[nH]1 | 2.11 | ·
Cc1c(C(=O)O)sc2ncnc(Nc3ccccc3)c12 | -8.32 | ·
COc1cc2nc(N3CCCN(C)CC3)nc(NC3CCN(Cc4ccccc4)CC3)c2cc1OC | 5.11* | 0.41
Cc1ccc(C)c(CN2N=NC3C(=O)N(c4ccc(Cl)cc4)C(=O)C32)c1 (stereo not drawn) | 1.01 | -0.36
CCOC(=O)c1c(NC(=O)Nc2ccc(Cl)cc2)sc2c1CC(C)(C)OC2 | 0.27 | -1.84
CCOC(=O)c1cc(C#N)c(Sc2ccccn2)nc1C(F)(F)F | · | -1.28
CC1CCN(c2ccc3nnc(CCC(=O)NCc4ccc(CN5CCOCC5)o4)n3n2)CC1 | 0.57 | ·
O=C(Nc1ccc2c(c1)OCO2)c1ccc(Cn2nc(N3CCN(c4ccccc4)CC3)ccc2=O)o1 | 17.1* | ·
Cc1[nH]c2ccccc2c1SCC(=O)NNC(=O)Nc1cccc(Cl)c1 | · | 14.3*
CCc1nc(C)sc1-c1nnc(NC(C)=O)o1 | 0.88 | ·
Cc1ccc2c(ccc(/C=C3\Sc4ccccc4N3C)[n+]2C)c1 | -9.18 | 0.39
COc1ccc(CNc2ccc3c(c2)ncn3C)cc1OC | 1.31 | 2.26
CSc1ccc(C2C(C#N)=C(N)OC3=C2CCc2ccccc23)cc1 (stereo not drawn) | · | 7.5*
SMILES | TAR Tat displ | CDC25B-CDK2 inh
Oc1ccc(Cc2ccc(O)c3ncccc23)c2cccnc12 | 1.92 | -3.78
O=S(=O)(c1ccccc1)c1cnc2ccc(Cl)cc2c1N1CCCC1 | 0.16 | -0.64
COc1cc2c(cc1OC)C1=C(C#N)CN(c3ccc(C)c(C)c3)CN1CC2 | 0.35 | 15.4*
O=C(O)/C=C/C(=O)Nc1ccc2c(c1)C(=O)c1ccccc1C2=O | · | 6.1*
N#CC1=C2SCN(Cc3ccco3)CN2C(=O)CC1c1ccc(OCc2ccc(Cl)cc2)cc1 (stereo not drawn) | -1.57 | -0.73
CCn1cnc2cc(NCc3ccco3)ccc21 | 0.58 | 15.7*
O=C(COc1ccccc1)Nc1nn2c(-c3ccco3)nnc2s1 | 31.6* | 0.26
CC(=O)Oc1cc2c(C(=O)NCC3CCCO3)c(C)oc2c2ccccc12 (stereo not drawn) | 1.29 | 2.34
COc1ccccc1N1CCN(C(=O)c2cc3c(s2)-c2ccccc2SC3)CC1 | -1.2 | -3.1
CC1(C(=O)NC2CCCCC2)Cn2c(ccc2-c2ccco2)C(=O)N1Cc1ccco1 (stereo not drawn) | -6.86 | ·
Brc1ccc(CNc2n[nH]c(-c3ccco3)n2)cc1 | 1.84 | -2.66
COc1ccccc1-c1noc2ncnc(NC3CCCC3)c12 | 0.4 | ·
NCC(O)c1ccc(O)c(O)c1 (stereo not drawn) | · | 5.4*
O=C1c2ccccc2C(Nc2cccnc2)N1c1ccccn1 (stereo not drawn) | -0.14 | 9.87*
CC(C)CCNC(=O)c1ccc2c(=O)[nH]c3c(C(=O)NC(C)C)sc(=S)n3c2c1 | 2.22 | ·
Cc1sc2ncnc(NCc3ccc4c(c3)OCO4)c2c1C | 0.1 | -1.96
O=C(c1cnn2cc(Br)cnc12)N1CCCC1c1cccc(F)c1 (stereo not drawn) | 29.5* | 0.57
COc1cc(C2CC(=O)N3CN(c4ccc(C)c(C)c4)CSC3=C2C#N)ccc1O (stereo not drawn) | 1.62 | 0.52
O=C(NCc1ccc2c(c1)OCO2)Nc1ccc2snnc2c1 | · | -2.31
CCN1/C(=C/C2=CC(=O)CC(C)(C)C2)Sc2ccccc21 | -15.3 | -2.11
COc1cc2ncc(S(=O)(=O)c3ccccc3)c(N3CCCCC3)c2cc1OC | -0.26 | 5.93*
CC(C)CCNC(=O)C1CCCN(c2nnc(N3CCCC3=O)s2)C1 (stereo not drawn) | 1.71 | -0.27
Cc1c(C(=O)O)sc2ncnc(NCc3ccc4c(c3)OCO4)c12 | 5* | ·
O=C(CSCC(=O)Nc1cccc(C(F)(F)F)c1)Nc1ccccc1 | · | -1.51
Cc1ccc(NS(=O)(=O)c2cc3c(cc2C)N(C)CCO3)nc1 | 1.37 | ·
SMILES | TAR Tat displ | CDC25B-CDK2 inh
COc1ccc(C2Nc3cccc4cccc(c34)N2)cc1Br | 26.3* | 1.54
Cc1nnsc1C(=O)Nc1sc2c(c1C(=O)NCC1CCCO1)CCC2 (stereo not drawn) | 1.23 | -0.03
COc1cc(C2Nc3cccc4cccc(c34)N2)cc(OC)c1OC | · | -1.38
CC(C)(C)C1(O)C(=O)Nc2ccccc21 (stereo not drawn) | 0.95 | 0.98
CSc1ccc(C2CC(=O)N3CN(C)CSC3=C2C#N)cc1 (stereo not drawn) | 0.89 | 0.34
CCOC(=O)c1nn(-c2ccc(OC)cc2)c(=O)c2c(NC(=O)C3CCCC3)scc12 | · | -1.44
Cc1ccc(N2CSC3=C(C#N)C(c4cccs4)CC(=O)N3C2)cc1 (stereo not drawn) | -0.6 | 4.1*
COc1ccccc1-n1c(O)c(C2=Nc3ccccc3SC(c3cccs3)C2)c(=O)[nH]c1=O (stereo not drawn) | 2.02 | -5.1
CCOC(=O)CCc1nc(N2CCOCC2)c2c(C)noc2n1 | 0.62 | ·
CCn1cc(C(=O)N2CCc3ccccc32)c(=O)c2cc(S(=O)(=O)N3CC(C)CC(C)C3)ccc21 (stereo not drawn) | 1.95 | -0.41
CCCCN(CC)S(=O)(=O)c1cc(-c2cc(C)no2)ccc1CC | -0.01 | ·
COc1ccc(N2CSC3=C(C#N)C(c4c(F)cccc4Cl)CC(=O)N3C2)cc1 (stereo not drawn) | -1.78 | 3.71*
CCOCCCNC(=O)c1c(C)oc2ncnc(N3CCCCC3)c12 | 0.52 | ·
CSc1ccc(C2C3=C(Nc4c2c(=O)[nH]c(=O)n4C)c2ccccc2C3=O)cc1 (stereo not drawn) | 7.42* | -2.97
COCCn1c2c(c(=O)[nH]c1=O)C(c1ccc(SC)cc1)C1=C(N2)c2ccccc2C1=O (stereo not drawn) | -1.54 | -2.45
CCOC(=O)C(=O)CC(=O)c1ccc2c(c1)OCCO2 | 0.61 | 0.5
O=C(CSc1nc2ccccc2c(=O)[nH]1)NC1CCCC1 | 3.21 | ·
C=CCN1/C(=C/c2cccc[n+]2C)Sc2ccccc21 | 6.74* | 0.99
